# According to PubChem BioAssay AID1159506 (National Center for Advancing Translational Sciences (NCATS), 2015):
# In all, about 59,000 sequences were measured (the read-out: median about -0.00055, lowest 2% from about -2 on). The sample as a whole holds a higher share of the lowest values than the screen did.
# Experiment: Identification of proteins required for the processing of the EWS-FLI1 nascent transcript;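 further: robust z of luciferase light less the median z of siRNAs with the same seed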
# Conditions: TC32 Ewing sarcoma NR0B1-luc vs CMV-luc (EWS-FLI1 target promoter against control promoter), 48 h; screened at 20 nM (by protocol)
# Procedure, shortened: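 Parallel TC32-NR0B1-luc and TC32-CMV-luc reverse transfections with 20 nM siRNA in RPMI-1640/10% FBS, luciferase measured 48 h later. Seed-adjusted z-scores from normalized, z-score-MAD transformed data; AllStars negative and siGL4 controls on each plate.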
row,Sequence,seed-corrected z-score
1,UUUAGCAACAGGUACAUUC against APBB1,-0.4
2,UUACUUUUAGUUCAUACAG against SOX1,-0.0466
3,AAAUCGAUAAUCACUUAGG against ZNHIT6,0.142
4,UUAUUGGAGAGCACCUGGU against PADI3,0.0879
5,UCAGCAUAUAGCAGGAUCC against NPR2,-0.565
6,AAGGGAUAAGGGAUCAUCC against ST7,-0.0379
7,UAGAAUUUCUCGUACAACC against RALGPS1,0.75
8,AAAGGGACGCUCAACCACC against HIST1H4K,-1.31
9,UGACUGUAAACAGAGGCGG against SSR4,-0.396
10,ACUGGAUUAACAUCAUCUG against SDHAF4,-0.445
11,UGUACAAGAAGUCAUAAGC against DSE,-0.289
12,UUGCCUAUCUGGUUGAUGG against MATN1,-0.472
13,ACAGGGACUUGAACUGGGC against IFNL3,-2.31
14,AGUCGAAUAACAUAUAUCC against NBPF14,-2.13
15,AUAUCAAUUGUUAUCUUGC against ANKRD30A,0.895
16,AAAGUUGAACUCCUGAUGG against MYT1L-AS1,0.298
17,ACCGUUGUAGUCUCCAUCG against ANO1,-11.8
18,UUGUUCUAAAGUAUCCUCC against NDC80,-2.14
19,UGUAGGACAAGCGCUGCUG against DGCR6,-0.188
20,UAUAGUAAUCAGCUAGUGG against MED6,-3.7
21,AAAUAAAACGUACAAAUAC against SCRT1,0.713
22,UCUAUGUUGACAACCUCUC against DSPP,2.05
23,AUGACUUUUAGUGUAAUCC against LOC439994,-2.2

row,Sequence,seed-corrected z-score
1,UGAGUAAACAGCCUCAGUC against CMIP,-0.223
2,UUAUUAGAGAGAAAAGCAC against PRAC1,0.7
3,AUGAAGCUCAGUCAGGUCG against TMCC2,-2.16
4,AACGUAAUAAAAGUCUUGC against SERHL,0.571
5,UGUGGACAAGGUCUAGGGC against LOC401317,-2.18
6,UGUUUAUUAGAAGUGACUC against FOLR2,-0.238
7,UGAUGCACGAGAAGAAGCC against KCNK3,-13.5
8,AAACCUGCUAUAUCACUCC against ATAD1,0.174
9,UACGAUGUCACCUAUAUUG against CSMD2,-0.00124
10,UCACGGUGCACAAAGUUCU against ZAP70,-0.0104
11,AGCAUCUUGACAUUCAUCU against MYL4,-0.225
12,UUCUUUAGCAACAUCACAG against CBR4,0.335
13,UUCUCAUCAAGCUGUCUCC against SH3RF2,0.136
14,UUCAUAUAUACUCUGAUUC against C1DP3,0.587
15,UUUUUAAUGCCUUAUAGUC against TTLL13P,1.17
16,UAUACUCCCGCACAUAGCC against PI4KA,-0.673
17,AGACUUGCGAACAUGAUUC against CGGBP1,0.518
18,UUAAUGUAUGGGUUGACUC against PLS1,-0.413
19,UUGGUUCCAUUGUAGGUCU against TSPAN3,-0.422
20,UUUCUAACAUAGGAUGCCG against PRKAR1A,-0.515
21,UGCAGGUUCAGCUUGUCUG against LGALS2,-2.58
22,UAACUUGAUAACAGGUGCC against OR10T2,-5.77
23,UCAGGUAUCUGAGAAUCUC against APOBEC3B,-0.83

row,Sequence,seed-corrected z-score
1,UCCUUGUCGACAACGAGUG against GAPVD1,-3.68
2,UAACCUCUGGGUCACAUGC against ACIN1,0.0177
3,UAUUACUCAGCAGCUUUGC against TIPIN,-0.378
4,UCUGGGAAAACAUGGUUGU against DUBR,-1.17
5,UCAGGGCAAAGUGGGAUGA against OXER1,-2.06
6,UUUGCAGCUAGUGAUGCGC against ABHD8,-0.567
7,UCAAUUAUUCCUCUCCGUC against HEY1,-0.248
8,UCCUGGAUACGCAACUUGA against C2orf68,-0.63
9,UUUCGGUUUCCACUUUUCC against NIPAL3,0.547
10,UUCGAUUCCAAGCCUUACG against CCDC113,0.591
11,UAUGUAACUUUGAUGAGAG against CEACAM22P,0.0194
12,ACUCCAAUCAGUACAGUCC against NUP210L,-0.264
13,UCUGCGUUCUGAUUGGUGG against ANKRD55,-4.59
14,UCAUGGGUCACGUCAGCUG against SLC2A1,-0.895
15,UUCUGUUCAAAUCCAUUGG against BUD13,-0.753
16,UCAGUUUGGAAUGAGGAGG against LOC345051,-0.469
17,UGACUGACAACUUCUGGAU against PAK6,-0.344
18,AAACCUAAGAAUACAAGUU against SAR1A,0.849
19,UCGGUAGUAGUAAUCGUGC against PNPLA1,0.335
20,ACCUUGAUGGUUUUUGAUG against LOC649294,0.0918
21,AAAGCUUCCCUCAACUUGC against TAS2R9,-0.00509
